From PubChem BioAssay
Pf growth 48h = Primary qHTS for delayed death inhibitors of the malarial parasite plastid, 48 hour incubation. P. falciparum luciferase growth in erythrocytes, 48 h. Potency, µM (doses to about 28.7 µM), without a hit: at the highest dose activity change, negative = inhibition, actives largely listed as inhibitors. actives 5.9% (n = 310,000); also: potency is read from the fitted curve at half-maximal effect; % is scaled to controls: 0 for no effect and ±100 for the full control effect
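Luciferase-expressing parasites in RBCs, 2% Hct / 0.1% parasitemia final; RPMI 1640 + 0.5% Albumax; 37 C, 5% CO2, one generation; luminescence read-out, lower signal = inhibition.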
Cycloheximide cs = Cycloheximide Counterscreen for Small Molecule Inhibitors of Shiga Toxin; cell reporter, cycloheximide protein synthesis inhibition counterscreen; max response, %; actives 12% (n = 300,000); AID 2314, 2010; in the data active = max response mostly above about 13%, no sharp cut-off; inactive = mostly below about 14%; also: read at 38.3 µM for the half of the compounds with a filed dose; 0% is about no effect
Shiga toxin inh = A qHTS for Small Molecule Inhibitors of Shiga Toxin. Vero cells, Shiga toxin protein synthesis inhibition reporter. AID 2315, 2010. inhibition, % at 38.7 µM. actives 9.2% (n = 290,000); in the data active = inhibition mostly above about 28%, no sharp cut-off; inactive = mostly below about 43%; also: 0% is about no effect
Sm TGR block = qHTS Assay for the Inhibitors of Schistosoma Mansoni Peroxiredoxins; purified TGR, DTNB reduction, TNB absorbance 405 nm; Potency, µM (series often up to 114 µM), for the others: at the highest dose activity change, negative = inhibition, most hits filed as inhibitors; actives 3% (n = 360,000); Schistosoma mansoni thioredoxin glutathione reductase (TGR), Q962Y6; also: potency is read from the fitted curve at half-maximal effect; % is scaled to controls: 0 for no effect and ±100 for the full control effect; nearly all actives have a fitted effect of over 60% in size
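First, TGR (20 nM dispensed) and NADPH were mixed with compound. Second, a 15 min room-temperature incubation followed. Third, further NADPH and then DTNB were added to start the reaction. Finally, TNB absorbance was monitored kinetically.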
NS1 function inh = qHTS Assay for Inhibitors of Influenza NS1 Protein Function; Potency, µM (titrated, usually from 46.1 µM), without a hit: top-dose activity, positive = more growth; actives 0.4% (n = 270,000); calls by dose curve; also: potency is read from the fitted curve at half-maximal effect; actives are rising curves; nearly all actives have a fitted effect of over 50% in size
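In this qHTS, NS1 from influenza A is expressed in budding yeast, where it slows growth. Cells are switched from glucose to 2% galactose medium (pH 6.0, -URA), treated with compound, and growth recovery is read at OD600.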
Pf growth 96h = Primary qHTS for delayed death inhibitors of the malarial parasite plastid, 96 hour incubation; P. falciparum luciferase reporter growth, 96 h; Potency, µM (doses to about 28.7 µM), without a hit: top-dose activity change, negative = inhibition, most hits filed as inhibitors; actives 6.9% (n = 320,000); also: potency is read from the fitted curve at half-maximal effect; % is scaled to controls: 0 for no effect and ±100 for the full control effect
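Delayed-death screen, second-generation endpoint: infected erythrocytes, 2% hematocrit, 0.05% parasitemia final; 96 hours at 37 C, 5% CO2; luciferase detection reagent; luminescence decrease equals reduced growth.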
An asterisk follows results filed as active; u = inconclusive; x = no result shown. Most compounds without a hit are left out; they make up all but 21% or so of the library. Unless noted, calls follow the shape of the dose curve; as a rule, active = well fitted curve in the direction sought with a large enough effect; inconclusive = small, poorly fitted or top-dose-only effect, or another doubt; inactive = no such curve, though single readings can be large; an effect the other way counts as inactive or inconclusive.

SMILES | Pf growth 48h | Cycloheximide cs | Shiga toxin inh | Sm TGR block | NS1 function inh | Pf growth 96h
Cc1ccc(N(C(=O)Cn2nnc3ccccc32)C(C(=O)NCc2ccccc2)c2ccccn2)cc1 (stereo unspecified) | u | -2.6 | -2.9 | -14.0% | -5.5% | u
CCCCOc1c(Cl)cc(C(=O)N2CCN(CC(=O)N3CCCC3)CC2)cc1OCC | 11.7µM* | x | x | -25.2% | x | u
COC(=O)c1cccc(S(=O)(=O)N2CCCC2)c1 | -7.9% | -2.1 | -11.9 | -0.7% | 1.3% | -1.2%
CC(=O)c1cccc(Nc2cc(C)nc3c(C)cc(C)cc23)c1 | 9.28µM* | -2.7 | 1.3 | -1.5% | -1.9% | u
COc1ccc(CCNC(=O)Cc2ccc(NC(=O)N3CCSc4ncccc43)cc2)cc1OC | x | x | x | 6.8% | x | x
CCC(=O)NC(=S)Nc1cccc(NC(=O)c2ccco2)c1 | 2.0% | -0.1 | -9.1 | -27.1% | -1.1% | u
Cc1cc(C)cc(-n2ncc3c2CCCC3NC(=O)c2ccccc2N2CCOCC2)c1 (stereo unspecified) | u | -2.5 | -10.8 | -10.0% | -56.2% | -33.5%
CN(C)CCNC(=O)c1c(CSc2ccccc2)noc1C(=O)NCc1ccccc1 | u | -4.9 | -3.3 | 17.5% | 1.4% | 9.28µM*
CC(C)(C)c1ccccc1NC(=S)NCc1ccccc1 | u | 5.2 | 13.5 | -0.6% | -24.3% | 13.1µM*
O=C(Nc1nn[nH]n1)c1cccc(Oc2ccccc2)c1 | 3.7% | -1.7 | -9.7 | -12.6% | -3.0% | 2.6%
CCCC(=O)Nc1ccc(C(=O)/C=C/c2ccc(SC)cc2)cc1 | u | 22.4 | 28.1 | 3.8% | -12.3% | u
CC(=O)Nc1ccc(S(=O)(=O)Nc2nc3c(s2)CCCC3)cc1 | 22.2% | 17.6* | 58.2* | -6.1% | 3.8% | 4.8%
Cc1ccc(C(=O)Nc2ccc(S(=O)(=O)Nc3onc(C)c3C)cc2)cc1 | x | x | x | -2.1% | x | x
CC(C)C(=O)Nc1nnc(SCC(=O)NC2CC2)s1 | 15.0% | -0.7 | -2.8 | -1.2% | 0.6% | 5.22µM*
O=C(CSCc1c(F)cccc1Cl)NCCc1ccccc1 | 22.4% | 21.3* | 45.6* | -2.9% | -49.9% | 13.1%
CCOC(=O)c1noc2ncnc(Nc3ccc(C)c(F)c3)c12 | x | x | x | 6.2% | x | x
CC(C)Oc1ccc(C(=O)N(Cc2ccco2)Cc2cccs2)cc1 | x | x | x | -7.9% | x | x
COc1ccc(-n2nnnc2C2CCN(S(=O)(=O)c3cccc(C(F)(F)F)c3)CC2)cc1 | x | x | x | 1.6% | x | x
Cc1c(-c2ccccc2)oc2c(C(=O)OCC(=O)Nc3ccc(F)cc3)cccc2c1=O | 11.0% | 8.4 | -9.3 | -4.9% | -7.7% | 13.3%
O=C(Nc1ccc(Cl)cc1)C1CCCN(c2cnccn2)C1 (stereo unspecified) | 6.5% | 23.5* | 23.0 | -6.4% | -76.6% | u
COc1ccc(/C=C(\C#N)C(=O)NC(C)c2ccccc2)cc1O (stereo unspecified) | u | 12.9* | 16.6 | -7.6% | -52.7% | -3.6%
COc1ccc(N2CCN(c3ccc(NC(=O)/C=C\C(=O)O)cc3)CC2)cc1 | 3.29µM* | -1.0 | x | -2.1% | 22.7% | u
CC(C)(C)c1ccc(OCCC(=O)NC2=NCCS2)cc1 | 23.7% | 11.9* | 41.6 | 7.7% | -156.0% | x
CCn1cc(C(=O)NCc2ccco2)c(=O)c2cc(S(=O)(=O)N3CCc4ccccc4C3)ccc21 | 9.28µM* | 1.9 | -9.6 | 14.1µM* | 20.6% | 5.22µM*
COc1cc(/C=N/NC(=O)c2cccc([N+](=O)[O-])c2)ccc1OCc1ccccc1 | 16.5µM* | 2.3 | -16.0 | 2.5% | 17.5% | 9.28µM*
SMILES | Pf growth 48h | Cycloheximide cs | Shiga toxin inh | Sm TGR block | NS1 function inh | Pf growth 96h
COc1ccc(N2CCN(S(=O)(=O)c3ccc(-c4cc(C(F)(F)F)on4)s3)CC2)cc1 | x | x | x | 1.8% | x | x
CC12CCC(c3c(CO)nn(-c4ccccc4)c31)C2(C)C (stereo unspecified) | u | -1.2 | 10.8 | 3.8% | -5.2% | 10.4µM*
CC(=O)Nc1ccc(OCC(=O)NCc2ccc3c(c2)OCO3)cc1 | u | 4.9 | 2.3 | 1.4% | x | 5.7%
C/C(=N\OC(=O)NC(C)C)c1sc(-c2ccc(Cl)cc2)nc1C | 94.2% | 33.6* | 111.6* | -0.7% | -27.6% | 138.0%
CCOC(=O)C1(Cc2ccccc2C(F)(F)F)CCN(CCCn2cccn2)CC1 | u | -3.3 | -18.3 | 6.1% | 2.0% | u
Cc1ccc(-n2cc(CNCC3CC(=O)N(C4CC4)C3)c(-c3cccc(C)c3)n2)cc1 (stereo unspecified) | u | -1.9 | 2.9 | -20.5% | -6.3% | 11.7µM*
